Reference: the supplement of paper PMC5662767

System: Drosophila S2 cl14 SmoIP sensor cells
Assay: normalized SmoIP GFP fluorescence (untreated unstimulated = 0%, untreated Hh-stimulated = 100%); higher = more Smo activation sensor fluorescence
Conditions: compound concentration: 2 uM, 24 h
[1] = stimulation: Hh conditioned medium (+Hh)
[2] = stimulation: mock conditioned medium (-Hh)
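Also: flow cytometry read-out as median GFP intensity of gated cells, compounds added 30 min before Hh-conditioned or mock medium, mock-treated cells serving as unstimulated baseline.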

SMILES	normalized SmoIP GFP fluorescence [1] [%]	normalized SmoIP GFP fluorescence [2] [%]
O=C(O)C1(Cc2cccc(Nc3nccs3)n2)CCC(Oc2cccc(Cl)c2F)CC1 (stereo unspecified)	179	24.4
Cn1c(=O)c(F)c(Nc2ccc(I)cc2F)c2c(=O)n(C[C@@H](O)CO)cnc21	262	47.8
CC(=O)Nc1nc2c(Oc3cc(-c4ccc(C(F)(F)F)cc4)ncn3)cccc2s1	111	-4.7
Cc1nnc(C(C)C)n1C1C[C@H]2CC[C@@H](C1)N2CC[C@H](NC(=O)C1CCC(F)(F)CC1)c1ccccc1 (stereo in doubt) [Maraviroc]	122	-13.4
CC(C)c1cc(-c2n[nH]c(=O)n2-c2ccc3c(ccn3C)c2)c(O)cc1O [ganetespib-sta-9090]	103	-1.56
Cc1cc(-c2ccc(CC(=O)Nc3ccc(-c4cccnc4)cc3)cc2)ccn1	247	10.6
O=C1[C@H](Cc2ccc(O)cc2)N2C(=O)CCN(C(=O)NCc3ccccc3)[C@H]2CN1Cc1cccc2ccccc12	125	-2.82
Nc1ncnc2n[nH]c(Nc3ccc(F)cc3)c12	89.9	2.64
CC(C)n1nc(-c2ccc3oc(N)nc3c2)c2c(N)ncnc21	73.9	-0.889
O=C(O)CCCN1CCC(O[C@@H](c2ccc(Cl)cc2)c2ccccn2)CC1 [bepotastine-besilate]	103	-2.31
Cc1cc(Nc2ccc(NC(=O)c3ccc(Nc4ccnc5ccccc45)cc3)cc2)nc(N)n1	108	-3.5
O=C(Nc1ccncc1)c1cc([N+](=O)[O-])ccc1Cl	114	-2.82
CCCCCCCCCCCCc1ccc(S(=O)(=O)Nc2nncs2)cc1	111	1.03
